PAX8 inh HTS – inhibitors of PAX8 transcriptional activity in RMG-I cells | RMG-I TPO-luciferase reporter, SteadyGlo, 24 h | inhibition, % at 12.6 µM | 360,000 tested, 1.2% active | AID 652154;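 active = mean replicate inhibition at least 60% with every replicate also reaching 60%; inconclusive = only one of the two criteria is met; inactive = mean below 60% and not all replicates reaching 60%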;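 note: luciferase light reporting Pax8 driven TPO promoter activity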
TWEAK-Fn14 inh – inhibitors of TWEAK-Fn14 interaction signaling; TWEAK-stimulated Fn14 reporter cells, luciferase luminescence, 8 h; inhibition, % at 10 µM; 360,000 tested, 2% active; AID 1159606; in the data active = inhibition above about 50%
TROY signal inh – TROY signaling inhibition | Q293 LMP1-TROYcd NF-kB luciferase reporter, 4 h | AID 1347056 | 360,000 tested, 0.98% active | inhibition, % at 10 µM;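 active = compounds whose plate-normalised and pattern-corrected inhibition of the luciferase reporter signal at the single screening dose is 50% or more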
LMP1 NFkB inh – inhibitors of Epstein-Barr LMP1-induced NF-kappaB reporter; LMP1-induced NF-kappaB luciferase reporter cells, luminescence; AID 504558; inhibition, % at 12.5 µM; 350,000 tested, 0.69% active; in the data active = inhibition above about 41%; inconclusive = no clear call, values can overlap the other calls
LGR2 antag – blocks bursicon-induced cAMP signaling via Drosophila LGR2; 380,000 tested, 0.35% active; inhibition, % at 9.99 µM; HEK293 LGR2, CRE-luciferase, bursicon-stimulated, 4 h;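 active = drop in luminescence signal, shown as inhibition above about 50% in the replicate tests, limit read from the data, passing the limit was not always enough; inconclusive = probably only some replicates passing the limit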;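 note: agonist challenge used bursicon conditioned medium at about half maximal strength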
EWS-Fli block – EWS/Fli transcriptional activity inhibition. A673 NR0B1-luciferase reporter, viability-normalised. inhibition, % at 12.6 µM. 350,000 tested, 0.67% active;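 active = mean inhibition of at least 50% after viability correction, with every replicate also passing that limit; inconclusive = mean reaches 50% but only one of two replicates passes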;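 note: firefly luciferase signal divided by Alamar Blue viability fluorescence both relative to DMSO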
Hits are given with their value; 0 = inactive; ? = inconclusive; - = no result shown; ! = not active in a repeat. This is a sample that favours compounds with a hit; in the whole collection about 3.2% have one here.

SMILES	PAX8 inh HTS	TWEAK-Fn14 inh	TROY signal inh	LMP1 NFkB inh	LGR2 antag	EWS-Fli block
C[n+]1c2ccccc2nc2ccc(NCCO)cc21	0	0	0	0	0	0
C[C@H]1CN([C@@H](C)CO)C(=O)CCCn2cc(nn2)CO[C@@H]1CN(C)C(=O)Oc1ccc2ccccc2c1	-	-	-	-	0	0
CCCCCN1C(=O)c2cc(OC)ccc2[C@@]2(C(=O)OCC)Cc3cc(OC)ccc3[C@@H]12	0	62	0	-	0	0
O=C1CNC[C@H]2[C@H](c3ccc(Br)cc3)[C@H](CO)N12	0	-	-	-	0	0
CN1C(=O)/C(=C/C=C/c2ccco2)C(=O)NC1=S	0	0	0	0	0	0
CN1CCN(c2cccc3c2C(=O)c2ccccc2C3=O)CC1	0	55	64	0	0	0
C=C1[C@@H](C)[C@H]2[C@H](Cc3ccccc3)NC(=O)[C@]23OC(=O)/C=C/[C@H](O)CCC[C@@H](C)C/C=C/[C@H]3[C@@H]1O	74	0	0	0	0	0
Cc1ccc(N2C(=O)NC(=O)/C(=C\c3ccoc3)C2=O)cc1	0	0	0	0	0	0
CC=Cc1ccc2n(c1=O)C[C@H]1[C@H](CO)[C@@H](C(=O)OC)[C@@H]2N1C(=O)CC1CC1 (mixture of isomers)	0	-	-	-	0	0
N#Cc1cccc(-c2ccc([C@H]3[C@H]4CN(C(=O)Cc5ccncc5)CCCCN4[C@H]3CO)cc2)c1	0	-	-	-	0	-
CCOC(=O)[C@@H]1[C@@H]2NC(=O)N(C)[C@@]1(C)Oc1ccccc12	0	-	-	-	-	0
COC(=O)[C@H]1[C@H](CO)[C@H]2Cn3c(ccc(-c4ccncc4)c3=O)[C@@H]1N2CCc1ccccc1	-	-	-	-	0	0
O=c1[nH]c2ccccc2n1C1CCN(C(c2ccccc2OC(F)(F)F)c2nnnn2Cc2ccccc2)CC1 (centres undefined)	84	61	61	-	61	0
CN1C(=O)NC(=O)/C(=C\C=C\c2ccccc2[N+](=O)[O-])C1=O	0	-	-	-	0	67
CC(C)C[C@H](NC(=O)[C@@H]1CCCN1C(=O)[C@@H](N)Cc1ccc(O)cc1)C(=O)NCC(N)=O	0	0	0	66	0	0
c1cc(-c2ccc(C3[C@H]4CNC[C@@H]3N4CC3CC3)cc2)ccn1 (some centres undefined)	0	-	-	-	0	0
N#Cc1cccc(-c2ccc([C@H]3[C@H]4CN(C(=O)Cc5ccccc5)CCCCN4[C@H]3CO)cc2)c1	0	-	-	-	0	0
Cc1ccc(C(=O)C2CN(C)CC2C(=O)c2ccc(C)cc2)cc1 (centres undefined)	-	0	0	0	-	-
CCOC(=O)[C@]12Cc3cc(Cl)ccc3[C@H]1N(Cc1ccccc1)C(=O)c1ccccc12	0	0	0	0	0	0
O=C(Cc1ccccn1)N1CCCCN2[C@@H](CO)[C@H](c3ccc(C#Cc4ccccc4)cc3)[C@@H]2C1	0	-	-	-	0	0
Clc1ccc(COC(Cn2ccnc2)c2ccc(Cl)cc2Cl)cc1 (centres undefined)	0	0	0	0	0	0
CN1C(=O)C(C2c3ccccc3C(=O)N2Cc2ccccc2)C(=O)N(C)C1=O (centres undefined)	-	0	51	0	-	-
COc1ccc2c(c1)C(NC(C)=O)CCc1cc(OC)c(OC)c(OC)c1-2 (centres undefined)	84	0	0	0	0	55
CCCCNC(=O)c1c(N)n(CCCOC)c2nc3ccccc3nc12	0	0	0	0	-	-
O=C(Nc1ccncc1)c1cccn(Cc2ccccc2)c1=O	0	50	0	0	0	0
SMILES	PAX8 inh HTS	TWEAK-Fn14 inh	TROY signal inh	LMP1 NFkB inh	LGR2 antag	EWS-Fli block
O=C(Cc1ccccn1)N1CC2(C1)[C@H](c1ccccc1)[C@H](CO)N2Cc1ccccn1	0	-	-	-	0	0
CCOC(=O)[C@]12Cc3cc(C)ccc3[C@H]1N(C1CCCCC1)C(=O)c1ccccc12	86	69	0	-	64	0
COc1cc(C2c3cc4c(c(O)c3CC3COC(=O)C32)OCO4)cc(OC)c1OC (centres undefined)	88	0	0	0	0	0
CC12CCC(O)CC1CCC1C2CCC2(C)C(C3=CC(=O)OC3)C(O)CC12O (centres undefined)	0	53	0	0	77	0
Clc1ccc(C(c2ccc(Cl)cc2)n2cc[n+](CC(OCc3ccc(Cl)cc3Cl)c3ccc(Cl)cc3Cl)c2)cc1 (centres undefined)	97	77	80	0	87	0
COC(=O)[C@@H]1[C@@H](CO)[C@@H]2Cn3c(cccc3=O)[C@H]1N2CCc1ccccc1	-	-	-	-	0	0
O=C(O)[C@@H]1[C@@H](CO)[C@@H]2Cn3c(ccc(-c4cccc(F)c4)c3=O)[C@H]1N2CCc1ccccc1	0	-	-	-	0	0
COC1=C[C@@H]2C3=C([C@@H]2C1=O)[C@@H](NC(C)=O)CCc1cc(OC)c(OC)c(OC)c13	0	0	0	0	-	0
O=c1[nH]c2ccccc2n1C1CCN(C(c2nnnn2Cc2ccccc2)C2CC2)CC1 (centres undefined)	86	0	0	-	0	0
COC(=O)c1ccc(NC(=O)CSc2nc3ccc(N4C(=O)C5C6C=CC(C6)C5C4=O)cc3s2)cc1 (centres undefined)	0	91	57	0	104	0
CC(C)CCn1c(N)c(C(=O)NCc2cccs2)c2nc3ccccc3nc21	-	63	68	0	0	0
COc1cc(C2c3cc4c(cc3CC3COC(=O)C32)OCO4)cc(OC)c1OC (centres undefined)	-	0	0	0	0	57
CSCCC(c1nnnn1-c1c(C)cccc1C)N1CCC(n2c(=O)[nH]c3ccccc32)CC1 (centres undefined)	0	0	0	-	93	0
COC(=O)[C@@H]1[C@@H](CO)[C@@H]2Cn3c(cccc3=O)[C@H]1N2C(=O)C1CCCC1	-	-	-	-	0	0
O=C(Cc1ccccn1)N1CCCCN2[C@H](CO)[C@H](c3ccc(-c4ccccc4)cc3)[C@@H]2C1	0	-	-	-	0	0
COc1ccc(-c2ccc([C@H]3[C@H]4CN(C(=O)Cc5ccncc5)CCCCN4[C@H]3CO)cc2)cc1	0	-	-	-	0	0
Brc1ccc(-[n+]2c(-c3ccccc3)cc(-c3ccccc3)cc2-c2ccccc2)cc1	98	0	0	0	0	0
Nc1cncc(C(=O)O)c1	0	0	0	61!	0	0

Bioassay records: PubChem BioAssay, several laboratories
